Assay outcomes (PubChem BioAssay)
AMA1 RON2 block: qHTS for Inhibitors of AMA1-RON; Towards Development of Antimalarial Drug Lead: Primary Screen; Potency, µM (top dose mostly 58.2 µM), inactives show at the highest dose activity change, negative = inhibition, usual class: inhibitors; AID 720542, 2013; 360,000 compounds, 0.2% hits; Plasmodium falciparum AMA1 (3D7) - RON2 peptide interaction; AlphaScreen AMA1-biotinylated RON2 peptide binding;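 note: 0% = vehicle wells and -100% = peptide control; nearly all actives have a fitted effect of over 45% in size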
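AMA1 (3D7) with his tag at 25 nM final met compounds first, then biotinylated RON2 peptide at 25 nM; detection used donor plus acceptor beads, 10 µg/mL apiece, read by AlphaScreen after 30 min at room temperature.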
Pf growth 96h: Primary qHTS for delayed death inhibitors of the malarial parasite plastid, 96 hour incubation; 320,000 compounds, 6.9% hits; Potency, µM (doses to about 28.7 µM), for the others: at the top dose activity change, negative = inhibition, usual class: inhibitors; P. falciparum luciferase reporter growth, 96 h; AID 504834, 2011; note: % is set by controls: 0 for no effect and ±100 for the full control effect
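Infected RBCs, 2% Hct / 0.05% parasitemia final; luciferase-reporter P. falciparum; cpd 96 h, 37 C, 5% CO2; luciferase detection reagent; luminescence.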
Pf growth 48h: Primary qHTS for delayed death inhibitors of the malarial parasite plastid, 48 hour incubation; P. falciparum luciferase growth in erythrocytes, 48 h; Potency, µM (highest dose often 28.7 µM), without a hit: at the top dose activity change, negative = inhibition, actives largely listed as inhibitors; 310,000 compounds, 5.9% hits; note: % is set by controls: 0 for no effect and ±100 for the full control effect
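Luciferase-expressing parasites in RBCs, 2% Hct / 0.1% parasitemia final; RPMI 1640 + 0.5% Albumax; 37 C, 5% CO2, one generation; luminescence read-out, lower signal = inhibition.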
Sm TGR inh: qHTS Assay for the Inhibitors of Schistosoma Mansoni Peroxiredoxins. Schistosoma mansoni thioredoxin glutathione reductase (TGR), Q962Y6. purified TGR, DTNB reduction, TNB absorbance 405 nm. Potency, µM (top dose mostly 114 µM), inactives show top-dose activity change, negative = inhibition, actives largely listed as inhibitors. 360,000 compounds, 3% hits. AID 485364, 2010; note: % is set by controls: 0 for no effect and ±100 for the full control effect; nearly all actives have a fitted effect of over 60% in size
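TGR 20 nM + NADPH 100 uM (dispensed conc.), cpd preinc 15 min RT; start with NADPH (500 uM addition) then DTNB (15 mM addition). Kinetic TNB absorbance, 405 nm filter. Four-parameter Hill fit across titration.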
NS1 inh: qHTS Assay for Inhibitors of Influenza NS1 Protein Function. Potency, µM (top dose mostly 46.1 µM), without a hit: top-dose activity, positive = more growth. 270,000 compounds, 0.4% hits; calls by dose curve; note: actives are rising curves; nearly all actives have a fitted effect of over 50% in size
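A cell-based growth assay was used: compounds that relieve NS1-induced slow growth of budding yeast raise OD600. Assay medium was yeast nitrogen base with ammonium sulphate and -URA supplement, pH 6.0, with 2% galactose.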
Numbers without * were called inactive. In the library only some 11% were active in any assay of this set; here they are far more common. Unless noted, calls come from the whole dose curve; as a rule, active = well fitted curve in the direction sought with a large enough effect; inconclusive = small, poorly fitted or top-dose-only effect, or another doubt; inactive = no such curve, though single readings can be large; an effect the other way counts as inactive or inconclusive. Potency is the fitted concentration of half-maximal effect.

COc1ccc(N2CCN(C(=O)CS(=O)(=O)c3cccc4nsnc34)CC2)cc1 was read as Sm TGR inh 50µM*.
Screening O=C(N/N=C/c1ccc([N+](=O)[O-])o1)c1cc2ccccc2o1 returned AMA1 RON2 block -13%, Pf growth 96h inconclusive, Pf growth 48h inconclusive, Sm TGR inh inconclusive and NS1 inh -20%.
For COc1ccc(CC(=O)NCC2CCCN(Cc3cccc(C(F)(F)F)c3)C2)cc1 (stereo not given) the results were AMA1 RON2 block 26%, Pf growth 96h 159%, Pf growth 48h 0%, Sm TGR inh -15% and NS1 inh -9%.
`Cn1nc(C(=O)Nc2ccc3c(c2)OCCO3)c2ccccc2c1=O` gave AMA1 RON2 block -2%, Pf growth 96h 28%, Pf growth 48h 22% and Sm TGR inh 0%.
For O=C(c1cccs1)N1CCCC(c2nc3c(nnn3Cc3ccccc3)c(=O)[nH]2)C1 (stereo not given) the results were AMA1 RON2 block -9%, Pf growth 96h 5.9µM*, Pf growth 48h 8.3µM*, Sm TGR inh -1% and NS1 inh 3%.
For COc1cccc(-c2cc(-c3cccnc3)nc(N)c2C#N)c1 the results were AMA1 RON2 block -2%, Pf growth 96h -11%, Pf growth 48h -5%, Sm TGR inh 6% and NS1 inh 9%.
Screening Cc1cnc(NC(=O)c2c(-c3ccccc3)noc2C)s1 returned AMA1 RON2 block 84%, Pf growth 96h 15%, Pf growth 48h -3%, Sm TGR inh 8% and NS1 inh -1%.
CCOC(=O)c1c(-c2ccc(OC)cc2)csc1NC(=O)CCN1CCOCC1 was read as AMA1 RON2 block inconclusive, Pf growth 96h 5.9µM*, Pf growth 48h 12µM*, Sm TGR inh -3% and NS1 inh -39%.
For CCOc1ccccc1-c1c2cc(O)c(=O)cc-2oc2cc(O)c(O)cc12 the results were AMA1 RON2 block inconclusive, Pf growth 96h 26%, Pf growth 48h 13µM*, Sm TGR inh 45µM* and NS1 inh inconclusive.
Screening COc1ccc(S(=O)(=O)N2CCCC2)cc1NC(=O)c1ccccc1 returned AMA1 RON2 block -17%, Pf growth 96h 12µM*, Pf growth 48h 3%, Sm TGR inh -6% and NS1 inh -1%.
`COc1ccccc1CN(CC(=O)NCc1ccc2c(c1)OCO2)C(=O)c1ccc2c(c1)OCCO2` gave AMA1 RON2 block 0%, Pf growth 96h 9.3µM*, Pf growth 48h -23%, Sm TGR inh 5% and NS1 inh -12%.
Screening CC(=O)N1CCCc2cc(S(=O)(=O)N3CCC(C(=O)NC4CCC(C)CC4)CC3)ccc21 (stereo not given) returned Sm TGR inh 9%.
Screening NS(=O)(=O)c1ccc2nc(NC(=O)c3ccc(Br)o3)sc2c1 returned AMA1 RON2 block -1%, Pf growth 96h 10µM*, Pf growth 48h 112% and Sm TGR inh 0%.
`Cc1ccc(C)c(-n2sc3ccc(F)cc3c2=O)c1` gave AMA1 RON2 block 9%, Pf growth 96h 1.5µM*, Pf growth 48h 2.1µM* and Sm TGR inh -21%.
CN(C)c1cccc2c(/C=N/O)ccc(N(C)C)c12 was read as AMA1 RON2 block -1%, Pf growth 96h -10%, Pf growth 48h inconclusive and Sm TGR inh -22%.
Screening CS(=O)(=O)N(CC(=O)NCCSCc1ccco1)c1ccc(Cl)cc1 returned AMA1 RON2 block 2%, Pf growth 96h 23%, Pf growth 48h -7%, Sm TGR inh inconclusive and NS1 inh 0%.
For CC(=O)C1=C(C)NC(SCC(=O)c2cc(Cl)ccc2Cl)=C(C#N)C1c1ccco1 (stereo not given) the results were AMA1 RON2 block 47%, Pf growth 96h 9.3µM*, Pf growth 48h 9.3µM*, Sm TGR inh inconclusive and NS1 inh 15%.
`CC(C)CC(NC(=O)CCl)c1ccccc1` (stereo not given) gave AMA1 RON2 block 10%, Pf growth 96h inconclusive, Pf growth 48h -11%, Sm TGR inh 40µM* and NS1 inh 7%.
Cc1nc2c(c(C)nn2-c2ccccc2)c(C)c1CCC(=O)Nc1ccc(F)cc1 was read as Sm TGR inh 7%.
CCCCOc1ccc(S(=O)(=O)Nc2ccc(-c3ccc(N4CCC(C)CC4)nn3)cc2)cc1 was read as Sm TGR inh -1%.
`CCN(CC)S(=O)(=O)c1ccc2oc(C(=O)NCC3COc4ccccc4O3)c(C)c2c1` (stereo not given) gave AMA1 RON2 block -16%, Pf growth 96h inconclusive, Pf growth 48h 10µM*, Sm TGR inh 0% and NS1 inh inconclusive.
For CN1CCc2nc(NC(=O)COc3ccc(C#N)cc3)sc2C1 the results were AMA1 RON2 block -5%, Pf growth 96h -15%, Pf growth 48h 4% and Sm TGR inh 4%.
`Cc1cccc(Cn2c(Sc3nc(C)cs3)nc3c2c(=O)[nH]c(=O)n3C)c1` gave AMA1 RON2 block -1%, Pf growth 96h 1.7µM*, Pf growth 48h -21%, Sm TGR inh 9% and NS1 inh inconclusive.
`Cn1c(=O)c(C(=O)CN2CC(=O)Nc3ccccc32)c(N)n(Cc2ccccc2)c1=O` gave AMA1 RON2 block 1%, Pf growth 96h 5.2µM*, Pf growth 48h -33% and Sm TGR inh -29%.
For CCOc1ccc(NCc2nnc(SCc3ccc(Cl)cc3)n2-c2ccccc2)cc1 the results were AMA1 RON2 block 32µM*, Pf growth 96h 26%, Pf growth 48h inconclusive, Sm TGR inh 7% and NS1 inh -4%.
Screening CCCCC(=O)Nc1nn(CC)c2nc3c(C)cccc3cc12 returned AMA1 RON2 block 24%, Pf growth 96h inconclusive, Sm TGR inh -2% and NS1 inh -6%.
CC[N+]1(CC)CC2CCC(C)(C1)C2(C)C (stereo not given) was read as AMA1 RON2 block 12%, Pf growth 96h -73%, Pf growth 48h -8% and Sm TGR inh 35%.
For O=C(COC(=O)/C=C/c1ccco1)Nc1ncc(C(F)(F)F)cc1Cl the results were AMA1 RON2 block -10%, Pf growth 96h -1%, Pf growth 48h 5%, Sm TGR inh inconclusive and NS1 inh -4%.
For COc1ccc(F)cc1S(=O)(=O)NCCc1csc(-c2ccc(Cl)cc2)n1 the results were Sm TGR inh -2%.
`COc1ccc(-c2cc(C(=O)N/N=C/c3ccc4c(c3)OCO4)c3ccccc3n2)c(OC)c1` gave AMA1 RON2 block 22%, Pf growth 96h inconclusive, Pf growth 48h inconclusive, Sm TGR inh 13% and NS1 inh 3%.
For Cc1ccccc1CS(=O)(=O)c1ncc(Cl)c(C(=O)Nc2nnc(C(C)C)s2)n1 the results were Sm TGR inh 20µM*.
Screening Cc1cc(C)n(CC(=O)n2nc(C)cc2C)n1 returned AMA1 RON2 block -16%, Pf growth 96h 10µM*, Pf growth 48h 8%, Sm TGR inh -16% and NS1 inh 1%.
